We go through 58 compounds from PubChem BioAssay AID1259374 (The Scripps Research Institute Molecular Screening Center, 2018).

The campaign covered roughly 650,000 compounds. About 5,900 (0.91%) were called active. The sample as a whole holds a higher share of actives than the screen did. A number with no mark means an inactive call. Cut-off read from the data, not from the text of the source: active = inhibition above about 50%; inactive = the rest.

For the assay, the target named is Microphthalmia-associated transcription factor (Homo sapiens) (UniProt O75030). Kind of assay: MITF inhibitors, primary screen, biochemical, AlphaScreen, human (AID 1259374).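 Note: 0% = vehicle wells with protein.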 To be noted: AlphaScreen MITF homodimerization, bead proximity signal; at 2.6 µM; active compounds read high. (In general: In Alpha technology, singlet oxygen from a donor bead excites a nearby acceptor bead.)
Sequence of Microphthalmia-associated transcription factor (Homo sapiens) (O75030 whole entry, looked up): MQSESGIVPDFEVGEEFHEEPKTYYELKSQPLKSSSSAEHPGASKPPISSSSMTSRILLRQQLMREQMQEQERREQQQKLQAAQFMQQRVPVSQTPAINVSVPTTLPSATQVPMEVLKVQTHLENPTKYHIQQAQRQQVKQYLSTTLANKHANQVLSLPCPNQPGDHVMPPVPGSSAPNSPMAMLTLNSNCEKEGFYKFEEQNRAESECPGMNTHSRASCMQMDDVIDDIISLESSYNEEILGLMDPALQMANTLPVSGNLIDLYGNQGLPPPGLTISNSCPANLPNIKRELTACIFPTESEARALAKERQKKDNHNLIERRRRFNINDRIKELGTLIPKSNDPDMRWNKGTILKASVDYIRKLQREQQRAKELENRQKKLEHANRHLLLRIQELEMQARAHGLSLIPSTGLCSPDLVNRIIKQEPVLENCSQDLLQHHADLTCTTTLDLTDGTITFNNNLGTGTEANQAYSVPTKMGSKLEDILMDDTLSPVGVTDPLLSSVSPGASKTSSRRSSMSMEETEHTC
Broadly, the inhibition is the relative decrease from the control value, in per cent. In the case of `Cc1nc2c(ccc3nc(NC(=O)c4ccc([N+](=O)[O-])o4)sc32)s1`, the inhibition was -9.59%.
In the case of `CCOC(=O)c1sc(=S)n(-c2cccc(C(F)(F)F)c2)c1N`, the inhibition was -1.48%.
The result for `CSc1ccccc1N1C(=O)[C@@H]2C[C@H]1CN2C(=O)CCc1ccc2c(c1)OCO2` reads -0.38%.
The result for `O=C1CCCN1CCn1cnc2c(Nc3ccc(N4CCOCC4)cc3)nc(NCc3ccc4c(c3)OCO4)nc21` reads 15.2%; that for `Fc1cccc(CN2CCN(C3CCC(c4ccccc4)CC3)CC2)c1` (stereo not drawn), 54.9% (active).
For `COc1ccc2nc(N3CCN(CCNC(=O)c4ccco4)CC3)sc2c1` the value was -9.88%.
Take `COc1cc(Nc2ncnc3c2nc(N2CCN(Cc4ccc5c(c4)OCO5)CC2)n3C(C)C)cc(OC)c1OC`: the inhibition is 5.48%.
The result for `O=S(=O)(Oc1cccc2cccnc12)N1CCOCC1` reads -0.47%.
For `Cc1nn(C(=O)c2cccnc2)c(C)c1Sc1ccccc1[N+](=O)[O-]` the value was 2.63%.
For `c1cncc(CCNc2ccc3ncc(-c4cc5ccccc5o4)n3n2)c1` the value was 54.6% (active); for `Cc1cccc(CNc2ncnc3sc(C(=O)N(C)C4CCOC4)c(C)c23)n1` (stereo not drawn), -1.76%.
In the case of `O=C(Nc1nc2ccccc2n1CCOc1ccc(F)cc1)c1ccc(Cl)cc1`, the inhibition was -6.19%.
Turning to `CCCCN1C(=O)c2cccc3c(C(C)=O)ccc(c23)C1=O`, the inhibition was 7.62%.
For `COc1ccc(/C=C/C(=O)NCc2ccccc2OC)cc1` the value was -9.24%; for `O=C(CN1CCN(C(=O)Nc2c(F)cccc2F)CC1)c1ccco1`, 39.7%.
For `Cn1c(-c2ccc(F)cc2)cnc1NCc1cccnc1` the value was 72.7% (active); for `CCCCCNC(=O)COc1ccccc1C#N`, -3.44%.
The result for `Cc1ccc(NC(=O)CNCCCSc2ccccc2)cc1C` reads 75.4% (active); that for `COc1cc2nc(CN3CCN(c4ccccc4OC)CC3)[nH]c(=O)c2cc1OC`, 4.45%; that for `CCc1ccccc1NC(=O)c1cc2nc(-c3cccs3)cc(C(F)(F)F)n2n1`, 23.3%.
As to `CC(=O)c1cccc(-c2ncc(C)c(N)n2)c1`, the inhibition was 0.72%.
As to `NS(=O)(=O)c1ccc(NSc2ccccc2[N+](=O)[O-])cc1`, the inhibition is 13.8%.
For `COc1cccc(C(=O)NC(c2cccc([N+](=O)[O-])c2)c2cc(Cl)c3cccnc3c2O)c1` (stereo not drawn), the inhibition was 4.72%.
Regarding `CNC(=O)COC(=O)/C=C/c1ccc(C)o1`, the inhibition is 18.9%.
The result for `CN(c1ccccc1)C(C(=O)Nc1ccc2c(c1)OCCO2)c1ccccc1` (stereo not drawn) reads 17.5%; that for `c1ccc(CC2CCN(c3nc4ccccc4n4cnnc34)CC2)cc1`, -0.95%; that for `CN(CCc1ccccn1)Cc1cccnc1`, 73.8% (active).
Regarding `Cc1ccccc1N1C(=O)NC(=O)/C(=C\c2ccoc2)C1=O`, the inhibition is 52.5% (active).
In the case of `Cc1ccccc1S(=O)(=O)Cc1ccc(C(=O)NCCCN2CCCCCC2)o1`, the inhibition is -6.96%.
The result for `COCCNc1cc(-c2ccc(F)cc2)nc(C)n1` reads 14.6%.
The result for `COc1ccc(OCCOCCOc2ccc([N+](=O)[O-])cc2Cl)cc1` reads 3.66%.
For `c1ccc(Oc2cccc(OCCCCn3cncn3)c2)cc1` the value was 73.8% (active).
Take `COc1cc(CN2CCC(N3CCC(C(=O)NCC4CCCO4)CC3)CC2)cc(OC)c1` (stereo not drawn): the inhibition was 6.5%.
The result for `C=CCc1cc(C)ccc1OCC(O)Cn1cnc2ccccc21` (stereo not drawn) reads 4.8%; that for `O=C(COc1ccc2c3c(c(=O)oc2c1)CCC3)Nc1cccc2ncccc12`, 2.18%.
Regarding `Clc1ccc(OCCOCCn2ccnc2)c(Br)c1`, the inhibition was 46.3%.
The result for `COc1ccccc1OCCOCCOc1ccccc1OC` reads -12.3%; that for `CC(=O)NC(c1ccccc1)c1ccc2cccnc2c1O` (stereo not drawn), 54.5% (active); that for `Cc1ccc(N(C(=O)C(C)Oc2ccccc2)C2C=CS(=O)(=O)C2)cc1` (stereo not drawn), -4%.
The result for `CC(C)CO/N=C1\C[C@@H](O)[C@@H](O)[C@@H]2[C@@H]3C(=O)N(C[C@@H]4CCCO4)C(=O)[C@@H]3CC[C@@H]12` reads -23%.
For `CC1CCC2C(=O)N(c3cccc(Cl)c3)C(=O)C2C1` (stereo not drawn) the value was 8.52%; for `CCOc1cc(CN2CCN(Cc3cccc(OC)c3)C(CCO)C2)ccc1O` (stereo not drawn), -2.92%; for `O=C(Cc1cccs1)N/N=C\c1ccc(Cl)c(Cl)c1`, -9.59%.
In the case of `Cc1n[nH]c(=O)nc1N/N=C/c1cccs1`, the inhibition was 86.2% (active).
The result for `COc1ccc(C(=O)N2CCN(Cc3cccc(OC)c3OC)CC2)cc1OC` reads 44.2%.
The result for `Cc1nnc(SCC(=O)N2c3ccccc3Sc3ccccc32)nc1C` reads -1.53%; that for `CN1CC(CO)O/C1=C(C#N)\C=C1\Nc2ccccc2C1=O` (stereo not drawn), 21.7%; that for `COCC(=O)Nc1ccc2nc(C)n(-c3ccc(F)cc3)c(=O)c2c1`, -0.07%.
For `COc1ccc(Cc2nnc(N/N=C/c3ccccc3O)[nH]c2=O)cc1OC` the value was 112% (active); for `N#Cc1c(/N=C/c2ccccc2OCC(=O)O)sc2c1CCCC2`, 2%; for `c1ccc(-n2cc(CN3CCOCC3)c(-c3ccc4c(c3)OCCO4)n2)cc1`, 61.7% (active).
For the compound `Clc1ccc(CN2CCOCC2)c(Cl)c1`, the inhibition is 43.8%.
For `CCOC(=O)N1CCC(N(CCN(C)C)C(=S)Nc2cccc(F)c2)CC1` the value was -2.5%; for `O=C1N[C@H](Cc2ccccc2)C(=O)N2CCN(C(=O)Oc3ccccc3)C[C@H]12`, -5.43%; for `CSc1cccc(NC(=O)C2C3C=CC4(O3)C2C(=O)N(CCCN2CCCC(C)C2)C4C(=O)NC2CCCCC2)c1` (stereo not drawn), 1.08%.
As to `COc1ccc(CNCc2cccc(F)c2)c(OC)c1`, the inhibition is 17.1%.
The result for `C/C(=N\NC(=O)CCCc1cc2ccccc2[nH]1)c1ccncc1` reads 12.8%; that for `CC1CN(C(=O)COC(=O)/C=C/c2ccco2)CC(C)O1` (stereo not drawn), 16.4%.
